Source: the supplement of paper PMC10849652
The full data set covers some 8,800 targets. This sample favours those with a hit. About 0.5% of all pairs of compound and target were hits. Values without a mark were called inactive.

Legend:
Experiment in all cases: log2 fold change, soluble protein after heating vs DMSO (PISA); higher = thermal stabilisation; K562 lysate, 10 uM; active = over 0.2 and 3.5 SD of the protein, either way, in both replicates (recomputed)
vemurafenib = compound: CCCS(=O)(=O)Nc1ccc(F)c(C(=O)c2c[nH]c3ncc(-c4ccc(Cl)cc4)cc23)c1F [vemurafenib]
In short: (§1)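 Quantification was by TMTpro 16plex LC-MS/MS with equalised channel sums, applied to the supernatant after 21,000xg for 90 min. Samples were crude K562 extract at 1 mg/mL protein in PBS pH 7.4 with 1 mM MgCl2, treated with 10 μM compound for 30 min, heated for 3 min across 48°C-58°C, pooled and brought to 0.5% NP-40 at 4°C. Values are log-two fold changes in thermal stability relative to solvent controls, from duplicates.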

[1] = compound: CCCS(=O)(=O)Nc1ccc(F)c(C(=O)c2c[nH]c3ncc(Cl)cc23)c1F
In short: as §1

barasertib = compound: CCN(CCCOc1ccc2c(Nc3cc(CC(=O)Nc4cccc(F)c4)[nH]n3)ncnc2c1)CCOP(=O)(O)O [barasertib]
In short: as §1

[2] = compound: CC[C@@H]1C(=O)N(C)c2cnc(Nc3ccc(C(=O)NC4CCN(C)CC4)cc3OC)nc2N1C1CCCC1
In short: as §1

volasertib = compound: CC[C@@H]1C(=O)N(C)c2cnc(Nc3ccc(C(=O)N[C@H]4CC[C@H](N5CCN(CC6CC6)CC5)CC4)cc3OC)nc2N1C(C)C [volasertib]
In short: as §1

[3] = compound: CCn1c(C(=O)N(C2CC2)C2CC2)cc2c3c(ncn3C)c(Nc3cc(C)n(C)n3)nc21
In short: as §1

[4] = compound: CCn1cc(-c2ccnc3[nH]c(-c4cccc(CN(C)C)c4)cc23)c(-c2ccc(NC(=O)N(C)C)cc2)n1
In short: as §1

[5] = compound: CN1CCC(CNc2ccc3ncc(-c4cccc(OC(F)(F)F)c4)n3n2)CC1
In short: as §1

saracatinib = compound: CN1CCN(CCOc2cc(OC3CCOCC3)c3c(Nc4c(Cl)ccc5c4OCO5)ncnc3c2)CC1 [saracatinib]
In short: as §1

sotrastaurin = compound: CN1CCN(c2nc(C3=C(c4c[nH]c5ccccc45)C(=O)NC3=O)c3ccccc3n2)CC1 [sotrastaurin]
In short: as §1

alvocidib = compound: CN1CC[C@H](c2c(O)cc(O)c3c(=O)cc(-c4ccccc4Cl)oc23)[C@H](O)C1 [alvocidib]
In short: as §1

Tubastatin A = compound: CN1CCc2c(c3ccccc3n2Cc2ccc(C(=O)NO)cc2)C1 [Tubastatin A]
In short: as §1

[6] = compound: CNC(=O)C1=CC=CC=C1NC2=NC(=NC=C2Cl)NC3=C(C=C(C=C3)N4CCOCC4)OC
In short: as §1

defactinib = compound: CNC(=O)c1ccc(Nc2ncc(C(F)(F)F)c(NCc3nccnc3N(C)S(C)(=O)=O)n2)cc1 [defactinib]
In short: as §1

[7] = compound: CNc1nc(-c2ccc3c(N)n[nH]c3c2)cc(N2C[C@@H](C(=O)NC3CCCCC3)CC[C@H]2C)n1
In short: as §1

encorafenib = compound: COC(=O)N[C@@H](C)CNc1nccc(-c2cn(C(C)C)nc2-c2cc(Cl)cc(NS(C)(=O)=O)c2F)n1 [encorafenib]
In short: as §1

[8] = compound: COC(=O)[C@H](CCSC)NC(=O)C1=C(C=C(C=C1)NC[C@H](CS)N)C2=CC=CC=C2
In short: as §1

[9] = compound: COc1cc2nc(-c3cc(F)ccc3O)nc(N[C@@H]3CNC[C@H]3C(C)(C)O)c2cc1OC
In short: as §1

alisertib = compound: COc1cc(Nc2ncc3c(n2)-c2ccc(Cl)cc2C(c2c(F)cccc2OC)=NC3)ccc1C(=O)O [alisertib]
In short: as §1

gefitinib = compound: COc1cc2ncnc(Nc3ccc(F)c(Cl)c3)c2cc1OCCCN1CCOCC1 [gefitinib]
In short: as §1

Chain of UniProt Q13825 (Q13825 whole entry, looked up): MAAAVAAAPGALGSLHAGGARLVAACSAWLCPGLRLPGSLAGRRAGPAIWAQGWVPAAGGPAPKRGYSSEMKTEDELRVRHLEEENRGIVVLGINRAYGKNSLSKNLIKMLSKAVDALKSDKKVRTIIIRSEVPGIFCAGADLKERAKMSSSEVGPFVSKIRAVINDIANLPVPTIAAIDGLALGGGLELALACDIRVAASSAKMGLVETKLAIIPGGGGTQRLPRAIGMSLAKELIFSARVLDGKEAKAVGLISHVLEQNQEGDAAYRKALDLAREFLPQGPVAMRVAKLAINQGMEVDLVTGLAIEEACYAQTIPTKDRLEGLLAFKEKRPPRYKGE
Chain of UniProt O94986 (O94986 whole entry, looked up): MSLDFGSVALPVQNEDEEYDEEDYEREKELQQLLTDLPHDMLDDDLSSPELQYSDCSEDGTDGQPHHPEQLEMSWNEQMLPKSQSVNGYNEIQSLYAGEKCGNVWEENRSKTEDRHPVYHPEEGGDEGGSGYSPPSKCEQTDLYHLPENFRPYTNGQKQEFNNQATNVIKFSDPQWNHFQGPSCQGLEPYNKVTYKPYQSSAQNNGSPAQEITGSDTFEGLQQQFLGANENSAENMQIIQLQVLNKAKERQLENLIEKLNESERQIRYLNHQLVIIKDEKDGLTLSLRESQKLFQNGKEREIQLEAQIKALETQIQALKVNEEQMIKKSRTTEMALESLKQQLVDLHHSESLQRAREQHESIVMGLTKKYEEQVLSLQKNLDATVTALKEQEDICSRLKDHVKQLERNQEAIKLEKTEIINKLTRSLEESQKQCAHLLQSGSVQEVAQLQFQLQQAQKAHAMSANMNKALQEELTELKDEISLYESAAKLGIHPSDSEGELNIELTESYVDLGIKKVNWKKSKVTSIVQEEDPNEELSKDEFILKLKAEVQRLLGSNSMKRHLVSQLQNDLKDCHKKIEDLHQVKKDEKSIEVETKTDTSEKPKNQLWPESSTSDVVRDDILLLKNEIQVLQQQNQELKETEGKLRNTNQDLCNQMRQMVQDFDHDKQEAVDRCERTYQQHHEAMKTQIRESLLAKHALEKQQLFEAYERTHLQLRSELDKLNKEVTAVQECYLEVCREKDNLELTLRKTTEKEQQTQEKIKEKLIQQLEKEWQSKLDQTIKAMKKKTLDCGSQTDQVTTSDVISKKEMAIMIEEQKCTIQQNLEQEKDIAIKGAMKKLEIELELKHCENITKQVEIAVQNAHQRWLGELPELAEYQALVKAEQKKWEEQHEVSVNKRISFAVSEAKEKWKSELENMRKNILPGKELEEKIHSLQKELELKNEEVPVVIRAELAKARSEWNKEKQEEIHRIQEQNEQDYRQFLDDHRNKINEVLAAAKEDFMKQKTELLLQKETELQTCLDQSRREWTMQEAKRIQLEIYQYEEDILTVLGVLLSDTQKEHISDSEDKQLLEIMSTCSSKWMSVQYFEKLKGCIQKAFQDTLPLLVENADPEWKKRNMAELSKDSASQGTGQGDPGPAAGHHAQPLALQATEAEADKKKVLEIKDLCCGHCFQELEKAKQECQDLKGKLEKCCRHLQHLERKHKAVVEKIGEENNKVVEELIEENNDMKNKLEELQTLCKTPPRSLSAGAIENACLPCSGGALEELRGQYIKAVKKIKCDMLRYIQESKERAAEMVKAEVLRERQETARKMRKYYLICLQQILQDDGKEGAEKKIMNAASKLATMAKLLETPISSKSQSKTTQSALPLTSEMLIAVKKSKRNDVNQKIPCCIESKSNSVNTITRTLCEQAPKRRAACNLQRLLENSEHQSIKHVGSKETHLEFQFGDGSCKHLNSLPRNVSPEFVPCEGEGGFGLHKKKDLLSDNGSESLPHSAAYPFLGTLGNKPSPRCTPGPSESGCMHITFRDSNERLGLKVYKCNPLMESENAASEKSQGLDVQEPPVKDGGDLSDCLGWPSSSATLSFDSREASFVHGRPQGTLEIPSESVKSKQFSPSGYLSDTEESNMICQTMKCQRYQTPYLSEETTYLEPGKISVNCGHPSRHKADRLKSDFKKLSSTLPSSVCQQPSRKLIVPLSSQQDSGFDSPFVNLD
Chain of UniProt P45973 (P45973 whole entry, looked up): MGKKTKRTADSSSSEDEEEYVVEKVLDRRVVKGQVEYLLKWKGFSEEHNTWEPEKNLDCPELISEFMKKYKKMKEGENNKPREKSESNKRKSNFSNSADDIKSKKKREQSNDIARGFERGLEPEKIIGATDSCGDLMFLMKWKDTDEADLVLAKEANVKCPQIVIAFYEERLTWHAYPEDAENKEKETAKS
Chain of UniProt Q13042 (Q13042 whole entry, looked up): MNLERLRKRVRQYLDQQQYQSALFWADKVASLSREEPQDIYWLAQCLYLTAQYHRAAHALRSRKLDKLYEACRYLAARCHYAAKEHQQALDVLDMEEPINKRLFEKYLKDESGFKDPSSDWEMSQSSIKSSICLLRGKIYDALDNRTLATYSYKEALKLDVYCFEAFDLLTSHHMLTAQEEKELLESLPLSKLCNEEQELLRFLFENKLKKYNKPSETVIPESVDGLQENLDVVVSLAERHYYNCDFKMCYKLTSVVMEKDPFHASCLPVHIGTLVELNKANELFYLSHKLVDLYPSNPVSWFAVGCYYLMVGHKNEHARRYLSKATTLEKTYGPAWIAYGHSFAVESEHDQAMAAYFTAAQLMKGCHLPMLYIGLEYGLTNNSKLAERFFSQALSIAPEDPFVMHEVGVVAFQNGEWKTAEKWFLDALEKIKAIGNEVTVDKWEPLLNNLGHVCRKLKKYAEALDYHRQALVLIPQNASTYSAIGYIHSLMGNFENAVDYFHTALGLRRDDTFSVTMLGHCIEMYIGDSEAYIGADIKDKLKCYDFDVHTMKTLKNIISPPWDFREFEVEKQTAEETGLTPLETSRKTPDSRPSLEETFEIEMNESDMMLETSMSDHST
Chain of UniProt Q9BSU1 (Q9BSU1 whole entry, looked up): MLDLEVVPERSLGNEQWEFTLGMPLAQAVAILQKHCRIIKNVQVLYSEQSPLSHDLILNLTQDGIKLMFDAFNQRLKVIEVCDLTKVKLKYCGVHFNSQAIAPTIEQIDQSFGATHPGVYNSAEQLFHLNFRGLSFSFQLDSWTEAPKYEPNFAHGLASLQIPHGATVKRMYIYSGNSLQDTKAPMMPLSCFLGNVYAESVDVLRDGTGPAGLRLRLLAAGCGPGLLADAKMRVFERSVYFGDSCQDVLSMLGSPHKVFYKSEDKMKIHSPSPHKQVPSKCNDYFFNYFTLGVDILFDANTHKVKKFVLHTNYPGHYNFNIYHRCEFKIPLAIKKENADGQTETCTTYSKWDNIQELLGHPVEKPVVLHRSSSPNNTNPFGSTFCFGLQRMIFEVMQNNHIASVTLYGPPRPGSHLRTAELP
Chain of UniProt Q92879 (Q92879 whole entry, looked up): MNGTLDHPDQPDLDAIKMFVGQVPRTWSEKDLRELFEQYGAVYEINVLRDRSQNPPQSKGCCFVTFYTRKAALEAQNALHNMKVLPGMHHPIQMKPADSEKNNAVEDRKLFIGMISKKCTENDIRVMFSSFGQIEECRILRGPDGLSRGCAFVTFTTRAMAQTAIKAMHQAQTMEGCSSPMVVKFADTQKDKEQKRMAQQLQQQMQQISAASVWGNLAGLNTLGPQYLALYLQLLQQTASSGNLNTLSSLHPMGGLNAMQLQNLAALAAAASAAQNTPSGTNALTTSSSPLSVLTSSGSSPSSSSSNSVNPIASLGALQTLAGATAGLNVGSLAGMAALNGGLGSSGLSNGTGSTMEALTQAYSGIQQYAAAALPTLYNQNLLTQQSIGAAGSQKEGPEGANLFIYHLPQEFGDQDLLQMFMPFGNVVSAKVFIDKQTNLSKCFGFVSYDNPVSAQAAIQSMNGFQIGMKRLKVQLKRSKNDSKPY
Chain of UniProt Q15059 (Q15059 whole entry, looked up): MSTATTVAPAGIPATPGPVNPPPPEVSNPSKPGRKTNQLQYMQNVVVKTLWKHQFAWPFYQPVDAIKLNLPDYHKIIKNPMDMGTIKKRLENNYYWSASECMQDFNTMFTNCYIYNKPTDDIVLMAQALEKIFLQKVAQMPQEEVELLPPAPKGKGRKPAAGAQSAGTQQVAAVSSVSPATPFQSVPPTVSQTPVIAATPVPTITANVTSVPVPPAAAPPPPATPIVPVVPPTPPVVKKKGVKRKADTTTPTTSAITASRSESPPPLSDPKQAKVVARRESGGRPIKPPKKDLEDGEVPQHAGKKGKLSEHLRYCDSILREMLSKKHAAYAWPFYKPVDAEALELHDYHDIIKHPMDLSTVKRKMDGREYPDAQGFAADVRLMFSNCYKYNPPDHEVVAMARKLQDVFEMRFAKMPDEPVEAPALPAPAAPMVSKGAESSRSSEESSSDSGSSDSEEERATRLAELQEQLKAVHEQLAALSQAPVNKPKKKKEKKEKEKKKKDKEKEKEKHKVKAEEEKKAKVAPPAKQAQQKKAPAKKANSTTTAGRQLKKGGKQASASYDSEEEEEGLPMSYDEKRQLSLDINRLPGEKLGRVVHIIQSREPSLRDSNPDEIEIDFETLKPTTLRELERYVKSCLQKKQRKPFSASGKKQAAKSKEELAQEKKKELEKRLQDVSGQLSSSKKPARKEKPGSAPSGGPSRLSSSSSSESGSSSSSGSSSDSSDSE
Chain of UniProt A8MTT3 (A8MTT3 whole entry, looked up): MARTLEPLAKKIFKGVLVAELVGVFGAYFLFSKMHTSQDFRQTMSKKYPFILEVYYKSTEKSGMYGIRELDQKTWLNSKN
Chain of UniProt Q9H0Y0 (Q9H0Y0 whole entry, looked up): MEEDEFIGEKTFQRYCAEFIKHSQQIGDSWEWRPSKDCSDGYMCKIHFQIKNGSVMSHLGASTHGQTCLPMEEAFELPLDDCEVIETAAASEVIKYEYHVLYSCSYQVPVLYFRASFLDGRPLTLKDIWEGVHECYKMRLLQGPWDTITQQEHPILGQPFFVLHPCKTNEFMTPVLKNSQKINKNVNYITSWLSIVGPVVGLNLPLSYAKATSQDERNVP

Target | log2 fold change (vemurafenib) | log2 fold change [1] | log2 fold change (barasertib) | log2 fold change [2] | log2 fold change (volasertib) | log2 fold change [3] | log2 fold change [4] | log2 fold change [5] | log2 fold change (saracatinib) | log2 fold change (sotrastaurin) | log2 fold change (alvocidib) | log2 fold change (Tubastatin A) | log2 fold change [6] | log2 fold change (defactinib) | log2 fold change [7] | log2 fold change (encorafenib) | log2 fold change [8] | log2 fold change [9] | log2 fold change (alisertib) | log2 fold change (gefitinib)
ATXN2 (UniProt F8WB05) | -0.153 | -0.024 | 0.057 | -0.013 | -0.087 | -0.005 | 0.094 | -0.004 | 0.05 | 0.086 | -0.051 | 0.23 | 0.101 | -0.063 | -0.03 | -0.033 | 0.023 | 0.033 | – | –
CELF1 isoform 4 (UniProt Q92879) | 0.024 | 0.014 | 0.03 | -0.044 | -0.133 | 0.012 | 0.08 | -0.08 | 0.035 | 0.054 | 0 | -0.167 | 0.034 | 0.049 | -0.059 | 0.108 | -0.031 | -0.026 | 0.048 | 0.056
C16orf70 (UniProt Q9BSU1) | 0.053 | 0.086 | -0.016 | 0 | -0.038 | 0.018 | – | – | -0.037 | 0.031 | – | 0.075 | 0.082 | 0.216 | -0.005 | 0.04 | -0.135 | 0.076 | – | –
CAMLG (UniProt P49069) | -0.027 | 0 | -0.021 | 0.026 | 0.002 | -0.089 | 0.257 (active) | -0.04 | -0.026 | -0.002 | 0.051 | -0.037 | 0.044 | 0.067 | -0.012 | 0.09 | -0.13 | 0.006 | 0.136 | 0.028
CEP152 (UniProt O94986) | 0.031 | – | 0.106 | 0.25 | – | 0.008 | -0.009 | 0.272 | 0.051 | -0.039 | -0.077 | -0.061 | 0.019 | 0.019 | 0.182 | -0.064 | 0.04 | – | -0.007 | 0.008
BRD3 (UniProt Q15059) | -0.046 | 0.038 | -0.087 | 0.451 (active) | 0.263 | – | -0.143 | 0.188 | 0.008 | -0.082 | -0.059 | – | 0.105 | 0.017 | 0.09 | -0.016 | 0.018 | -0.015 | -0.003 | -0.15
ATG10 (UniProt Q9H0Y0) | 0.026 | – | 0.092 | 0.016 | – | 0.012 | -0.021 | 0.01 | -0.021 | 0.038 | 0.106 | -0.035 | 0.01 | -0.037 | -0.022 | 0.024 | 0.025 | – | 0.032 | 0.04
CBX5 (UniProt P45973) | 0.028 | 0.026 | -0.025 | 0.018 | 0.016 | -0.073 | -0.215 (active) | 0.066 | 0.001 | 0.016 | -0.07 | 0.037 | 0.073 | -0.011 | 0.021 | -0.035 | -0.007 | 0.021 | -0.054 | 0.009
AUH (UniProt Q13825) | 0.083 | -0.009 | 0.004 | 0.042 | -0.093 | 0 | 0.1 | 0 | -0.101 | 0.047 | 0.221 | 0.147 | 0.057 | -0.169 | 0.049 | 0.015 | 0.023 | -0.052 | – | –
BTK isoform 2 (UniProt Q06187) | -0.014 | 0.013 | 0.128 | – | -0.106 | 0.01 | -0.147 | 0.053 | 0.058 | -0.026 | -0.037 | -0.113 | 0.307 (active) | 0.017 | -0.039 | -0.033 | 0.051 | -0.029 | -0.012 | -0.046
CEBPZOS (UniProt A8MTT3) | 0.031 | -0.026 | – | -0.048 | -0.007 | 0.024 | -0.176 | 0.041 | 0.03 | -0.005 | -0.063 | -0.124 | 0.015 | 0.075 | -0.055 | 0.064 | 0.046 | -0.099 | -0.064 | 0.006
C2CD5 isoform 3 (UniProt Q86YS7) | 0.068 | 0.022 | 0.049 | 0.062 | -0.025 | -0.069 | -0.309 (active) | 0.162 | 0.058 | -0.023 | -0.157 | 0.006 | -0.003 | -0.002 | 0.01 | 0.054 | -0.028 | 0.016 | -0.016 | 0.054
BTRC (UniProt Q9Y297) | -0.002 | 0.023 | 0.052 | 0.076 | -0.041 | -0.088 | 0.073 | 0.067 | – | – | -0.05 | -0.019 | -0.049 | -0.018 | – | 0.035 | 0.172 | 0.096 | -0.022 | -0.058
CDK8 (UniProt P49336) | 0.065 | 0.138 | 0.002 | – | -0.083 | -0.011 | -0.134 | 0.045 | 0.109 | -0.001 | 0.384 (active) | -0.059 | -0.065 | -0.101 | 0.083 | – | – | -0.047 | -0.052 | 0.07
CDC16 (UniProt Q13042) | -0.042 | 0.001 | -0.018 | -0.074 | -0.063 | 0.043 | 0.046 | -0.041 | -0.005 | 0.02 | 0.012 | -0.1 | 0.002 | -0.024 | -0.097 | 0.032 | -0.133 | -0.037 | -0.008 | 0.017
CAMK2B (UniProt Q13554) | 0.011 | -0.058 | 0.014 | – | -0.145 | 0.022 | -0.021 | 0.049 | -0.077 | – | 0.318 | -0.035 | – | 0.009 | -0.069 | -0.045 | 0.067 | -0.005 | 0.001 | 0.026
CDC40 (UniProt O60508) | 0.01 | 0.013 | -0.016 | -0.105 | -0.001 | 0.034 | -0.006 | 0.046 | -0.056 | -0.049 | 0.016 | 0.147 | 0.045 | -0.002 | 0.069 | 0.095 | 0.069 | 0.034 | -0.049 | -0.021
